Only a selection was taken, and the strongest signals are over-represented in it overall.
Assays:
Assay in all cases: glycan array binding signal (z-score within array); higher = stronger binding
Settings in all cases: glycan notation: IUPAC condensed, linker removed
[1] = target: Fuc(a1-2)Gal(b1-4)GlcNAc(b1-3)Gal(b1-4)GlcNAc(b1-2)Man(a1-3)[Fuc(a1-2)Gal(b1-4)GlcNAc(b1-3)Gal(b1-4)GlcNAc(b1-2)Man(a1-6)]Man(b1-4)GlcNAc(b1-4)GlcNAc
How it was run: (§1)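 Glycan array data were curated from 3228 arrays in the Consortium for Functional Glycomics database and kept only where the protein sequence was available. Glycan names were converted to IUPAC-condensed notation, and columns mapping to the same glycan were averaged. The binding signal is a within-array Z-score, averaged across arrays of the same protein sequence at different concentrations or buffers and across linkers. Negative Z-scores can be read as non-binding.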

[2] = target: Fuc(a1-2)Gal3S(b1-4)GlcNAc
How it was run: as §1

[3] = target: Fuc(a1-2)[Gal(a1-3)]Gal(b1-3)GlcNAc(b1-6)GalNAc
How it was run: as §1

[4] = target: Fuc(a1-2)[GalNAc(a1-3)]Gal(b1-3)GlcNAc(b1-3)GalNAc
How it was run: as §1

[5] = target: Fuc(a1-2)[GalNAc(a1-3)]Gal(b1-4)GlcNAc(b1-2)Man(a1-3)[Fuc(a1-2)[GalNAc(a1-3)]Gal(b1-4)GlcNAc(b1-2)Man(a1-6)]Man(b1-4)GlcNAc(b1-4)GlcNAc
How it was run: as §1

[6] = target: Fuc(a1-2)[GalNAc(a1-3)]Gal(b1-4)GlcNAc(b1-3)GalNAc
How it was run: as §1

[7] = target: Fuc(a1-3)[Gal(b1-4)]Glc6S
How it was run: as §1

[8] = target: Fuc(a1-3)[Gal(b1-4)]GlcNAc(b1-2)Man
How it was run: as §1

[9] = target: Fuc(a1-3)[Gal(b1-4)]GlcNAc(b1-6)GalNAc
How it was run: as §1

[10] = target: Gal(a1-4)Gal(b1-4)GlcNAc(b1-2)Man(a1-3)[Gal(a1-4)Gal(b1-4)GlcNAc(b1-2)Man(a1-6)]Man(b1-4)GlcNAc(b1-4)GlcNAc
How it was run: as §1

[11] = target: Gal(a1-4)Gal(b1-4)GlcNAc(b1-3)Gal(b1-4)Glc
How it was run: as §1

Gal(b1-3)GalNAc = target: Gal(b1-3)GalNAc
How it was run: as §1

[12] = target: Gal(b1-3)GalNAc(b1-4)Gal(b1-4)Glc
How it was run: as §1

[13] = target: Gal(b1-3)GlcNAc(b1-3)Gal(b1-3)GlcNAc
How it was run: as §1

[14] = target: Gal(b1-3)[Fuc(a1-4)]GlcNAc
How it was run: as §1

[15] = target: Gal(b1-4)GlcNAc(b1-2)Man(a1-3)[Gal(b1-4)GlcNAc(b1-2)Man(a1-6)][GlcNAc(b1-4)]Man(b1-4)GlcNAc(b1-4)[Fuc(a1-6)]GlcNAc
How it was run: as §1

[16] = target: Gal(b1-4)GlcNAc(b1-2)[Gal(b1-4)GlcNAc(b1-4)]Man(a1-3)[Gal(b1-4)GlcNAc(b1-2)Man(a1-6)]Man(b1-4)GlcNAc(b1-4)GlcNAc
How it was run: as §1

[17] = target: Gal(b1-4)GlcNAc(b1-2)[Gal(b1-4)GlcNAc(b1-6)]Man(a1-6)[GlcNAc(b1-4)][Gal(b1-4)GlcNAc(b1-2)[Gal(b1-4)GlcNAc(b1-4)]Man(a1-3)]Man(b1-4)GlcNAc(b1-4)[Fuc(a1-6)]GlcNAc
How it was run: as §1

[18] = target: Gal(b1-4)GlcNAc(b1-3)Gal(b1-4)GlcNAc(b1-3)Gal(b1-4)GlcNAc(b1-3)Gal(b1-4)GlcNAc(b1-3)Gal(b1-4)GlcNAc(b1-2)Man(a1-3)[Gal(b1-4)GlcNAc(b1-3)Gal(b1-4)GlcNAc(b1-3)Gal(b1-4)GlcNAc(b1-3)Gal(b1-4)GlcNAc(b1-3)Gal(b1-4)GlcNAc(b1-2)Man(a1-6)]Man(b1-4)GlcNAc(b1-4)GlcNAc
How it was run: as §1

Gal(b1-6)Gal = target: Gal(b1-6)Gal
How it was run: as §1

Gal3S(b1-3)GlcNAc = target: Gal3S(b1-3)GlcNAc
How it was run: as §1

[19] = target: Gal3S(b1-4)[Fuc(a1-3)]GlcNAc6S
How it was run: as §1

Gal6S(b1-4)Glc6S = target: Gal6S(b1-4)Glc6S
How it was run: as §1

Gal6S(b1-4)GlcNAc = target: Gal6S(b1-4)GlcNAc
How it was run: as §1

[20] = target: GlcNAc(b1-2)Man(a1-3)[GlcNAc(b1-4)][GlcNAc(b1-2)Man(a1-6)]Man(b1-4)GlcNAc(b1-4)[Fuc(a1-6)]GlcNAc
How it was run: as §1

[21] = target: GlcNAc(b1-3)Gal(b1-4)GlcNAc(b1-3)Gal(b1-4)GlcNAc(b1-3)Gal(b1-4)GlcNAc(b1-2)[GlcNAc(b1-3)Gal(b1-4)GlcNAc(b1-3)Gal(b1-4)GlcNAc(b1-3)Gal(b1-4)GlcNAc(b1-6)]Man(a1-6)[GlcNAc(b1-3)Gal(b1-4)GlcNAc(b1-3)Gal(b1-4)GlcNAc(b1-3)Gal(b1-4)GlcNAc(b1-2)Man(a1-3)]Man(b1-4)GlcNAc(b1-4)[Fuc(a1-6)]GlcNAc
How it was run: as §1

[22] = target: GlcNAc(b1-3)Gal(b1-4)GlcNAc(b1-3)Gal(b1-4)GlcNAc(b1-3)Gal(b1-4)GlcNAc(b1-3)Gal(b1-4)GlcNAc(b1-2)Man(a1-3)[GlcNAc(b1-3)Gal(b1-4)GlcNAc(b1-3)Gal(b1-4)GlcNAc(b1-3)Gal(b1-4)GlcNAc(b1-3)Gal(b1-4)GlcNAc(b1-2)Man(a1-6)]Man(b1-4)GlcNAc(b1-4)GlcNAc
How it was run: as §1

[23] = target: GlcNAc(b1-3)Gal(b1-4)GlcNAc(b1-3)Gal(b1-4)GlcNAc(b1-3)Gal(b1-4)GlcNAc(b1-3)Gal(b1-4)GlcNAc(b1-2)[GlcNAc(b1-3)Gal(b1-4)GlcNAc(b1-3)Gal(b1-4)GlcNAc(b1-3)Gal(b1-4)GlcNAc(b1-3)Gal(b1-4)GlcNAc(b1-6)]Man(a1-6)[GlcNAc(b1-3)Gal(b1-4)GlcNAc(b1-3)Gal(b1-4)GlcNAc(b1-3)Gal(b1-4)GlcNAc(b1-3)Gal(b1-4)GlcNAc(b1-2)Man(a1-3)]Man(b1-4)GlcNAc(b1-4)[Fuc(a1-6)]GlcNAc
How it was run: as §1

[24] = target: Man(a1-2)Man(a1-2)Man(a1-6)[Man(a1-3)]Man
How it was run: as §1

[25] = target: Man(a1-2)Man(a1-6)[Man(a1-3)]Man(a1-6)[Man(a1-2)Man(a1-2)Man(a1-3)]Man(b1-4)GlcNAc(b1-4)GlcNAc
How it was run: as §1

[26] = target: Man(a1-3)[Man(a1-6)]Man(a1-6)[Man(a1-3)]Man
How it was run: as §1

Man(a1-6)Man = target: Man(a1-6)Man
How it was run: as §1

[27] = target: Neu5Ac(a2-3)Gal(b1-4)GlcNAc(b1-3)Gal(b1-4)GlcNAc(b1-3)GalNAc
How it was run: as §1

[28] = target: Neu5Ac(a2-3)Gal(b1-4)GlcNAc(b1-3)Gal(b1-4)GlcNAc(b1-6)[Gal(b1-3)]GalNAc
How it was run: as §1

[29] = target: Neu5Ac(a2-3)Gal(b1-4)[Fuc(a1-3)]GlcNAc
How it was run: as §1

[30] = target: Neu5Ac(a2-3)Gal6S(b1-4)[Fuc(a1-3)]GlcNAc
How it was run: as §1

[31] = target: Neu5Ac(a2-6)Gal(b1-4)GlcNAc(b1-2)Man(a1-3)Man(b1-4)GlcNAc(b1-4)GlcNAc
How it was run: as §1

[32] = target: Neu5Ac(a2-6)Gal(b1-4)GlcNAc(b1-3)Gal(b1-4)GlcNAc(b1-6)[Gal(b1-3)]GalNAc
How it was run: as §1

[33] = target: Neu5Ac(a2-8)Neu5Ac(a2-3)[GalNAc(b1-4)]Gal(b1-4)Glc
How it was run: as §1

[34] = target: Neu5Ac(a2-8)Neu5Ac(a2-8)Neu5Ac(a2-3)Gal(b1-4)Glc
How it was run: as §1

[35] = target: Neu5Ac(b2-6)Gal(b1-4)GlcNAc
How it was run: as §1

[36] = target: Neu5Gc(a2-8)Neu5Gc(a2-3)Gal(b1-4)GlcNAc
How it was run: as §1

B1: Pwp3 (Candida glabrata) (protein)
chain: MGSSHHHHHHSSGLVPRGSHMASKNPVDFTTVCQFPDNFSKKPGFLATTARLGLWITGNSYKELLNYPGTFTLTTQQASTTTPNIQLRGTDLFTTIYGLTVYPLYLLVELQGYFVPTQSGMYTFSLTGSDDAAIIFIGNPSTFPCDAFKTWPQATANDITVTDSINPSRTLYMVKGVAYPLRIAYYNGLGNGVLNAAFTDPSGTKRTDWNGYIWQYDQCSTCTYK
glycan array binding signal (z-score) [1]: -0.363 | glycan array binding signal (z-score) [2]: -0.232 | glycan array binding signal (z-score) [3]: 4.02 | glycan array binding signal (z-score) [4]: -0.434 | glycan array binding signal (z-score) [5]: 3.9 | glycan array binding signal (z-score) [6]: 3.75 | glycan array binding signal (z-score) [7]: 5.3 | glycan array binding signal (z-score) [8]: -0.319 | glycan array binding signal (z-score) [9]: -0.516 | glycan array binding signal (z-score) [10]: -0.343 | glycan array binding signal (z-score) [11]: -0.304 | glycan array binding signal (z-score) (Gal(b1-3)GalNAc): -0.038 | glycan array binding signal (z-score) [12]: 4.7 | glycan array binding signal (z-score) [13]: 0.247 | glycan array binding signal (z-score) [14]: -0.246 | glycan array binding signal (z-score) [15]: -0.02 | glycan array binding signal (z-score) [16]: -1.19 | glycan array binding signal (z-score) [17]: -0.123 | glycan array binding signal (z-score) [18]: 3.73 | glycan array binding signal (z-score) (Gal(b1-6)Gal): -0.446 | glycan array binding signal (z-score) (Gal3S(b1-3)GlcNAc): -0.36 | glycan array binding signal (z-score) [19]: -0.535 | glycan array binding signal (z-score) (Gal6S(b1-4)Glc6S): 6.29 | glycan array binding signal (z-score) (Gal6S(b1-4)GlcNAc): 0.319 | glycan array binding signal (z-score) [20]: -0.195 | glycan array binding signal (z-score) [21]: 1.66 | glycan array binding signal (z-score) [22]: -0.439 | glycan array binding signal (z-score) [23]: 4.05 | glycan array binding signal (z-score) [24]: -0.335 | glycan array binding signal (z-score) [25]: -0.066 | glycan array binding signal (z-score) [26]: 4.4 | glycan array binding signal (z-score) (Man(a1-6)Man): -0.259 | glycan array binding signal (z-score) [27]: -0.424 | glycan array binding signal (z-score) [28]: 2.29 | glycan array binding signal (z-score) [29]: 0.139 | glycan array binding signal (z-score) [30]: -0.332 | glycan array binding signal (z-score) [31]: -0.617 | glycan array binding signal (z-score) [32]: 0.018 | glycan array binding signal (z-score) [33]: 4.12 | glycan array binding signal (z-score) [34]: -1.21 | glycan array binding signal (z-score) [35]: 0.194 | glycan array binding signal (z-score) [36]: 0.001

— the supplement of paper PMC8728848
